This is a sample that favours compounds with a hit; in the whole collection about 21% have one here.
Pf growth 48h: inhibits P. falciparum growth in the first generation, 48 h; P. falciparum luciferase growth in erythrocytes, 48 h; Potency, µM (highest dose often 28.7 µM), for the others: at the top dose activity change, negative = inhibition, actives largely listed as inhibitors; 5.9% of 310,000 active; AID 504832; note: potency is the fitted concentration of half-maximal effect; % is set by controls: 0 for no effect and ±100 for the full control effect
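In quantitative HTS format, infected erythrocytes bearing luciferase-reporter parasites were treated for a single generation at 37 C. Luminescence after adding detection reagent served as the growth measure.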
Shiga toxin inh: inhibitors of Shiga toxin in Vero cells. Vero cells, Shiga toxin protein synthesis inhibition reporter. inhibition, % at 38.7 µM. 9.2% of 290,000 active. AID 2315; in the data active = inhibition mostly above about 28%, no sharp cut-off; inactive = mostly below about 43%; note: 0% is about no effect
Pf growth 96h: P. falciparum growth inhibition at 96 hour, primary screen for plastid delayed-death inhibitors; P. falciparum luciferase reporter growth, 96 h; Potency, µM (titrated, usually from 28.7 µM), for inactives: at the top dose activity change, negative = inhibition, most hits filed as inhibitors; 6.9% of 320,000 active; AID 504834; note: potency is the fitted concentration of half-maximal effect; % is set by controls: 0 for no effect and ±100 for the full control effect
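P. falciparum expressing integrated firefly luciferase, in erythrocytes at 2% hematocrit, 0.05% parasitemia, incubated with compounds 96 h at 37 C, 5% CO2. Growth inhibition read as loss of luminescence; two-generation exposure targets delayed-death apicoplast inhibitors.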
CHX counter: counter-screen hit for Shiga toxin inhibitors, cycloheximide; cell reporter, cycloheximide protein synthesis inhibition counterscreen; max response, %; 12% of 300,000 active; AID 2314; in the data active = max response mostly above about 13%, no sharp cut-off; inactive = mostly below about 14%; note: read at 38.3 µM for the half of the compounds with a filed dose; 0% is about no effect
* = called active by the depositor; ? = inconclusive; / = no result given; + = active, no number. Unless noted, calls come from the whole dose curve; as a rule, active = well fitted inhibition curve with a large enough effect; inconclusive = small, poorly fitted or top-dose-only effect, or another doubt; inactive = no such curve, though single readings can be large or run the other way.

SMILES | Pf growth 48h | Shiga toxin inh | Pf growth 96h | CHX counter
CN(C)c1ccc(/C=C2/NC(=O)NC2=O)cc1 | 88.5% | + | ? | 25.3*
COc1ccccc1/C=N/NC(=O)CCn1cnc2ccccc21 | 0.8% | -4.3 | 2.4% | -1.1
O=C(NCc1ccc2c(c1)OCO2)c1cc(-c2ccccc2)on1 | 2.1% | 3.8 | / | 2.2
COc1cc(O)c(C(CCN2CCCC2)c2ccc(N(C)C)cc2)c(OC)c1 (stereo unspecified) | 2.94µM* | -7.8 | 3.29µM* | -2.1
Cc1cc(N2CCC(C)CC2)n2ncc(-c3ccccc3)c2n1 | 130.0% | 131.6* | 165.9% | 44.0*
NC1=NC2(CCCC2)N=C(Nc2ccccc2)N1 | ? | -9.4 | 1.47µM* | -3.9
O=C(O)c1ccccc1NC(=O)C1CCCO1 (stereo unspecified) | 5.8% | -29.4 | 88.8% | 23.2
CCOc1ccccc1NC(=O)CCCc1ccc(OC)c(C)c1 | ? | 6.6 | ? | 5.9
CSCC[C@H](NC(=O)N1CCn2c1nc1ccccc12)C(=O)NCc1ccccc1 | -5.1% | -4.4 | 1.2% | -2.9
CCOC(=O)/C=C/C(=O)OCC(=O)Nc1ccc(Cl)cn1 | / | 15.5 | ? | 16.9
CCn1nc(C(=O)Nc2ccc(Cl)c(S(=O)(=O)N3CCOCC3)c2)c2ccccc2c1=O | 10.4µM* | / | ? | /
COC(CNC(=O)C1CCC(CNS(=O)(=O)c2c(C)cc(C)cc2C)CC1)OC (stereo unspecified) | -16.1% | -5.0 | 2.1% | -2.8
CCCC(=O)Nc1nnc(-c2ccco2)s1 | 54.7% | 57.7* | 13.1µM* | 39.6*
CN(C)CCCN(C(=O)c1ccc(Cl)s1)c1nc2cc3c(cc2s1)OCO3 | -10.7% | -23.6 | 5.6% | -10.8
CCN(CC)c1nc2c3c(nc4c(c3c1C#N)CC(=O)N4c1ccc(Cl)cc1)NC(C)=N2 | 16.5µM* | -14.5 | 4.65µM* | -0.6
O=C1/C(=C/c2ccncc2)SC(=S)N1Nc1ccccc1 | 8.28µM* | 5.0 | 9.28µM* | 11.1
Nc1ccc(-c2nc3c(ccc4ccccc43)[nH]2)cc1 | ? | 42.9* | 6.4% | 25.3*
Fc1ccc(Nc2cccc3nccnc23)cc1 | 28.8% | 46.8* | 16.3% | 22.5*
Cc1nc2c(c(=O)n1Cc1ccccc1Cl)c1nc3ccccc3nc1n2Cc1ccco1 | ? | 21.4 | ? | 10.2
Cn1nc(C(=O)Nc2ccc3c(c2)OCCO3)cc1C(=O)O | 75.2% | 19.1 | 44.0% | 19.5*
O=c1[nH]c(N2CCN(Cc3ccccc3)CC2)nc2c1CCC2 | 13.7% | -9.2 | 0.1% | 1.0
CCN(C(=O)CSc1cc(C)c2ccccc2n1)C1CCS(=O)(=O)C1 (stereo unspecified) | -5.7% | 3.0 | ? | -3.8
COc1ccc(NC(=O)CC(C)C)c(OC)c1 | / | 3.6 | 4.8% | -1.6
O=C(O)c1cnc2[nH]c3ccccc3n2c1=O | 4.5% | 23.1 | 2.7% | 1.0
CC(=O)CSc1nc2ccccc2o1 | 129.6% | 57.0* | -23.3% | 26.7*
SMILES | Pf growth 48h | Shiga toxin inh | Pf growth 96h | CHX counter
CC(=O)Oc1ccc(C(=O)Nc2cccc(C(=O)NC(C)(C)C)c2)cc1 | -4.2% | 43.4 | 5.22µM* | -2.4
COc1ccc(C(=O)N2CCCC(c3nc(-c4ccc(C)o4)no3)C2)cc1OC (stereo unspecified) | -5.2% | 25.6 | 3.3% | 7.1
O=C(NCCCN1CCOCC1)C(C(=O)NCCCN1CCOCC1)c1ncc(C(F)(F)F)cc1Cl | 0.8% | 13.9 | 7.0% | -2.4
COc1ccc(-c2nn(Cc3ccccc3)cc2C(=O)N2CCN(c3ncccn3)CC2)cc1 | 13.1µM* | / | ? | /
O=S(=O)(c1ccccc1)n1ccc2cccnc21 | -7.6% | -14.3 | -5.2% | -1.4
CC(=O)N/C(=C\c1ccccc1)C(=O)OC(C)C(=O)c1ccccc1 (stereo unspecified) | 2.4% | / | 29.9% | /
O=C(CSc1cccc[n+]1[O-])Nc1cc2c(cc1Cl)C(=O)c1ccccc1C2=O | 116.4% | 81.5* | 85.9% | 26.4*
CCOC(=O)c1sc(N)c(C(=O)OC)c1C | 81.1% | 64.2* | 22.0% | 33.1*
c1ccc(Cn2nnnc2C(c2ccncc2)N2CCOCC2)cc1 (stereo unspecified) | 14.9% | -5.6 | 0.738µM* | -2.3

Source: PubChem (National Center for Advancing Translational Sciences (NCATS))
